Laboratory results as given in PubChem BioAssay (NCI).
About 83,000 compounds went through this panel and 20% of them were active in at least one assay; those are over-represented in the sample as a whole.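 96-well plates, one dose, 48 hours. Percent growth reported; active if below 10.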 The source made the active and inactive calls.

test system: MDA-MB-468 breast; assay: NCI-60 one-dose screen, 48 h (100 = growth as untreated, 0 = no growth, -100 = all killed); settings: 10 µM unless noted

| SMILES | growth |
| --- | --- |
| CCN(CC)S(=O)(=O)c1ccc(-c2nc(C(Cl)Cl)nc3cc(C)nn23)cc1 | -33.6% (active) |
| Cc1cc[n+](CCCCCCCCCC[n+]2ccc(C)cc2)cc1 | 6.78% (active) |
| Cc1nc2sc(C(=O)Nc3cccc4ccccc34)c(N)c2cc1C(C)O (stereo not drawn) | 25.3% (inactive) |
| Cn1c2c(c3ccccc31)CCN1C[C@@H]3CCCC[C@H]3C[C@@H]21 | -16.1% (active) |
| C=C1C(=O)O[C@H]2[C@H]1CC/C(COC(=O)NCC(C)c1ccc(CC(C)C)cc1)=C\CC[C@@]1(C)O[C@@H]21 (stereo partly drawn) | -64% (active) |
| CC(=O)Oc1c(Cl)cccc1-c1ccccc1 | 100% (inactive) |
| CSc1nc(NCCO)c(C#N)c(-c2cccc([N+](=O)[O-])c2)n1 | 105% (inactive) |
| COc1ccc(CCN2CCC(CN(C)Cc3cnn(-c4ccccc4)c3)CC2)cc1 | 19% (inactive) |
